Reference: PubChem BioAssay AID1259417 (TB Discovery Research, Infectious Disease Research Institute, 2018)
The whole screen tested about 1,100 compounds, of which about 760 (69%) were called active. How the calls were made is not given here. The set was probably picked from earlier hits. The list shows a part of the results.

Experiment: M. tuberculosis growth inhibition, HTS (AID 1259417);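 further: bacteria grown with compound for 5 days at 37 °C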
Details: stronger effect = higher value, concentration not given here
[1] = M. tuberculosis DsRed fluorescence growth inhibition
[2] = M. tuberculosis growth inhibition

SMILES	inhibition [1]	inhibition [2]
CCCCSc1ccc(NCCC(=O)c2ccco2)cc1	29.9% (active)	60.7%
CCOC(=O)COc1ccc2c(=O)c(-c3ccccc3)coc2c1	96% (active)	97%
COc1cc2cc(-c3nc4ccccc4[nH]3)c(N)nc2cc1OC	93.9% (active)	94%
O=C(CSc1nnc(Cc2ccccc2)o1)Nc1nccs1	1.22% (inactive)	-3.79%
OC(COc1ccc2ccccc2c1)CN1CCCN(CC(O)COc2ccc3ccccc3c2)CC1 (stereo not given)	37.5% (active)	79.7%
CCOC(=O)C(/C=C(\C#N)C(=O)OCC)=C(/N)N1CCN(c2ccc(Cl)cc2)CC1	46% (active)	46.9%
Cc1cc(C(=O)Oc2ccc(Cc3ccccc3)cc2)ccc1[N+](=O)[O-]	41.1% (active)	39.3%
CC(C)c1ccc(Nc2nnc(SCC(=O)Nc3ncc(S(=O)(=O)c4ccc([N+](=O)[O-])cc4)s3)s2)cc1	-1.44% (inactive)	-2.42%
CC(C)CC(=O)NC(c1ccc(Cl)cc1Cl)c1c(O)ccc2ccccc12 (stereo not given)	5.28% (inactive)	21%
Cc1ccc2nc(N(CCCn3ccnc3)C(=O)c3ccco3)sc2c1	96.9% (active)	98.4%
C1=CC2CC1CC2CN1CCC(N(CCc2ccccc2)Cc2ccccc2)CC1 (stereo not given)	99.4% (active)	96.9%
Oc1ccccc1-c1n[nH]c(/C=C/c2ccc(Cl)cc2)n1	2.06% (inactive)	-29.9%
COC(=O)COc1ccc(NC(=O)COc2ccc(C)cc2C)cc1	99.4% (active)	99.7%
CC(=O)N1CCN(c2ccc(NC(=S)NC(=O)c3cc4ccccc4o3)cc2)CC1	3.83% (inactive)	-6.94%
CCN1CCc2c(sc(NC(=O)c3ccccc3)c2-c2nc3ccccc3s2)C1	52.7% (active)	77.8%
O=C(Nc1nnc(-c2ccc(Cl)cc2)o1)c1ccc(Br)cc1	94.3% (active)	95.3%
CCN(CC)c1ccc(NC(=O)c2ccc([N+](=O)[O-])o2)c(C)c1	98.8% (active)	99.7%
Cc1ccc(Nc2ccc(-n3ccnc3)nn2)cc1Cl	42% (active)	27.3%
O=[N+]([O-])c1ccc(NCCNc2nc3ccccc3nc2N2CCOCC2)cc1	8.52% (inactive)	-3.69%
Cc1cc(OCC(=O)NC2C3CC4CC(C3)CC2C4)cc(C)c1Br (stereo not given)	98.6% (active)	72%
CC(=NNc1nc(C)c(C)s1)c1ccc(Br)cc1	96.2% (active)	89.4%
CCC(=Cc1sc2ccc(OC)cc2[n+]1CCO)C=C1Sc2ccc(OC)cc2N1CCO	9.54% (inactive)	21%
CCC(C)c1ccc(OCCCCn2ccnc2)cc1 (stereo not given)	100% (active)	100%
CCCn1nnnc1NC(=O)c1cccs1	18.2% (inactive)	29.4%
Cc1nc2ccc(C(=O)OCc3cccc(F)c3)cc2nc1C	19.1% (active)	60.3%
O=C(CC12CC3CC(CC(C3)C1)C2)Nc1ccc2ccccc2c1	99.1% (active)	96.6%
COc1ccccc1-c1c(C)oc2cc(OCC(=O)OCc3ccccc3)ccc2c1=O	28.7% (active)	62.9%
Cc1cnc(NC(=O)CSc2ccc(Cl)cc2)s1	-1.45% (inactive)	-17.5%

SMILES	inhibition [1]	inhibition [2]
O=C(CC12CC3CC(CC(C3)C1)C2)Nc1cccc(C(F)(F)F)c1	97.7% (active)	85.6%
COC(=O)c1ccc(N2C(=O)CC(N(CCc3ccccc3)C(=S)Nc3ccccc3)C2=O)cc1 (stereo not given)	2.64% (inactive)	-9.4%
Cc1ccc2oc(-c3cc(NC(=O)Cc4ccccc4)ccc3Cl)nc2c1	88% (active)	49.9%
COc1ccc(C)cc1NC(=O)c1ccc(Cc2ccc(C)cc2)o1	98.3% (active)	101%
CCCOC(=O)CSc1nnc(-c2cc(OC)c(OC)c(OC)c2)o1	71.2% (active)	87.3%
CC(C)(C)c1ccc(C(=O)Nc2nc3ccccc3[nH]2)cc1	65.8% (active)	86.5%
Cc1c(Cl)ccc2sc(N(CCCn3ccnc3)C(=O)C=Cc3cccs3)nc12	99.5% (active)	99.5%
COc1ccc2nc(C)c3cc(C)oc3c2c1	99.8% (active)	99.6%
Cc1ccc(-c2nnc(NC(=O)c3ccccc3C)o2)c(C)c1	84.4% (active)	87.2%
CCOc1ccc2c(c1)OC(=Cc1cccc(OCC(=O)OC)c1)C2=O	10% (active)	50.5%
CC12CCC(C(=O)Oc3cccc4cccnc34)(CC1=O)C2(C)C (stereo not given)	101% (active)	100%
O=C(Oc1c(Cl)cc(Cl)c2cccnc12)c1cc(S(=O)(=O)N2CCCCC2)ccc1Cl	98.6% (active)	99.4%
COC(=O)COc1ccc(NC(=O)c2cccc(C)c2)cc1	68.2% (active)	87.4%
O=C(Nc1nnc(-c2ccc(Cl)s2)o1)C1CCCCC1	49.3% (active)	59.3%
O=C(NCCSc1c[nH]c2ccccc12)c1cc2ccccc2oc1=O	20.8% (active)	42.8%
Cc1ccc(Cn2c(=N)n(CC(O)c3ccc(Cl)c(Cl)c3)c3ccccc32)cc1 (stereo not given)	99.8% (active)	98.9%
COc1ccc(-c2nnc(NC(=O)c3ccc(Cl)s3)o2)cc1	75.4% (active)	80.6%
O=C(Nc1nc(SCc2ccc(F)cc2)ns1)c1cc(F)c(F)cc1Cl	7.63% (inactive)	5.06%
CCCCCn1c(NCc2ccc(N(C)C)cc2)nc2ccccc21	-0.00251% (inactive)	-15.7%
O=C(C1CCN(c2nnc(-n3cccc3)s2)CC1)N1CCc2ccccc2C1	70.1% (active)	84.1%
O=[N+]([O-])c1ccc(N2CCN(CCO)CC2)cc1NCCOc1cccc2ccccc12	10.3% (inactive)	-3.69%
COC(=O)c1ccc(NC(=O)CSc2nc(-c3ccccc3C)ns2)cc1	15.6% (active)	32.6%
COC(=O)CSc1nc(N2CCCCC2)c2c(c1C#N)CCCC2	26.1% (active)	78.9%
CC(NC(=O)c1ccc([N+](=O)[O-])o1)C12CC3CC(CC(C3)C1)C2 (stereo not given)	70% (active)	75.5%
c1ccc(CC2CCN(c3nc4ccccc4n4cnnc34)CC2)cc1	57.6% (active)	39.3%
O=C(Nc1nnc(-c2ccc(Cl)cc2)o1)C1CCCCC1	0.632% (inactive)	5.51%
COc1ccc(-c2nnc(SCC(=O)NCCc3ccccc3)o2)cc1	93.3% (active)	88.5%
